Data from PubChem BioAssay (Tox21).
Several values for one entry are separate records, joined by “and”; a condition that tells them apart may be missing. Equal values may be shown once. Results filed as inconclusive are left out. Activity calls are given as the source filed them. The call rests on the fitted dose curve; in most records, active means well fitted activation curve with a large enough effect in the repeat runs; inconclusive means weak or mixed curves, or effect the other way; inactive means no such curve, though single readings can be large or run the other way.

Experiment: qHTS assay to identify small molecule agonists of the estrogen related receptor signaling pathway with the pleiotropic PPARgamma coactivator (PGC) from Tox21 10K library (AID 1224842); further: nearly all actives have a fitted effect of over 15% in size
Details: PGC/ERR reporter cell line, luciferase ONE-Glo, 18 h; series mostly up to 92.4 µM; activation: at the top concentration
Description: National Center for Advancing Translational Sciences [NCATS] NIH Chemical Genomics Center [NCGC] U.S. Environmental Protection Agency [EPA] National Institutes of Environmental Health Sciences [NIEHS] National Toxicology Program [NTP] Assay overview: Estrogen related receptors (ERRs), the first orphan nuclear receptors discovered, play an important role in the control of cellular energy metabolism. ERRs are required for high-energy production in response to the environmental challenges. The pleiotropic PPARgamma coactivator (PGC) is a major partner of ERR and a key regulator in energy homeostasis. Together they have been implicated in the etiology of metabolic disorders such as Type 2 diabetes and metabolic syndrome. ERR-alpha was also identified as an adverse marker for breast cancer progression; ERR-alpha-positive tumors have a poor prognosis. To screen and to identify environmental compounds that perturb the PGC/ERR signaling pathways could provide valuable information for potential therapeutic or preventive measures in the treatment of metabolic disease. For identifying PGC/ERR agonists, PGC/ERR cell line (provided by NTP) has been used to screen Tox21 10K library.
Assay Protocol Summary: The PGC/ERR cells were dispensed at 2,000 cells/5 ul/well in 1536-well white plates using a Multidrop dispenser. After the assay plates were incubated at a 37 C/5% CO2 incubator for 6 hours, 23 nL of compounds dissolved in DMSO, positive and negative controls or DMSO only was transferred to the assay plate by a pin tool. The plates were incubated at 37 C for 18 hours. 4 ul/well of One-Glo reagent was added into the assay plates using a Flying Reagent Dispenser. After 30-minute incubation at room temperature, the luminescence intensity in the plates was measured using a ViewLux plate reader.
On the % scale 0 is the no-effect control and ±100 the full control effect; potency means the concentration at half of the fitted maximal effect.

Compound | activation | Potency
CC(C)(C)c1ccc(CSc2cnn(C(C)(C)C)c(=O)c2Cl)cc1 | -20.8% (inactive) | 
CCSC(C)CC1CC(=O)C(/C(CC)=N/OC/C=C/Cl)=C(O)C1 (stereo not given) | -3.93% [at 42.5 µM] (inactive) | 
COP(N)(=S)OC | 0.466% (inactive) | 
CCC[CH2][Sn]([CH2]CCC)([CH2]CCC)[O]C(=O)c1ccccc1 | -38.4% (inactive) | 
O=C(O)C1C2CCC(O2)C1C(=O)O (stereo not given) |  | 55.1 µM (active) and 19.9 µM (active)
OC(Cc1ccccc1Cl)(Cn1cncn1)C1(Cl)CC1 (stereo not given) | -11.3% (inactive) | 
Oc1cc(Cl)c(Cl)c(Cl)c1 | -21.5% (inactive) | 
OC(c1ccc(Cl)cc1)(c1ccc(Cl)cc1)C(Cl)(Cl)Cl | 12.1% (inactive) | 
Oc1c(Cl)c(Cl)cc(Cl)c1Cl | -23.8% (inactive) | 
ClC1=C(Cl)[C@]2(Cl)[C@@H]3[C@@H]4C[C@@H]([C@H]5O[C@@H]45)[C@@H]3[C@@]1(Cl)C2(Cl)Cl | -17.6% (inactive) | 
COC12CC[C@@]3(C[C@@H]1C(C)(O)C(C)(C)C)[C@H]1Cc4ccc(O)c5c4[C@@]3(CCN1CC1CC1)[C@H]2O5 (stereo not given in full) | -33.4% (inactive) | 
Cc1ccc(C(=O)Cl)cc1 | 0.708% (inactive) | 
CC(C)(C)C(O)C(Oc1ccc(-c2ccccc2)cc1)n1cncn1 (stereo not given) | -24.6% (inactive) | 
Clc1ccc(C(c2ccc(Cl)cc2)C(Cl)(Cl)Cl)cc1 |  | inactive
Cc1ccc(CCl)cc1 | -0.627% (inactive) | 
C=CC(=O)N(C)C | -0.0566% (inactive) | 
ClC1=C(Cl)[C@]2(Cl)[C@@H]3[C@@H](Cl)[C@@H](Cl)C[C@@H]3[C@@]1(Cl)C2(Cl)Cl | -0.201% (inactive) | 
N#Cc1ccccc1N | -5.04% (inactive) | 
Cc1cc(C(F)(C(F)(F)F)C(F)(F)F)ccc1NC(=O)c1cccc(I)c1C(=O)NC(C)(C)CS(C)(=O)=O | -11.6% [at 42.5 µM] (inactive) | 
Cc1cc(C)cc(OP(=O)(Oc2cc(C)cc(C)c2)Oc2cc(C)cc(C)c2)c1 | -0.347% (inactive) | 

Compound | activation | Potency
Cc1cc(C(C)(C)c2cc(C)c(O)c(C)c2)cc(C)c1O | -13.1% (inactive) | 
FC(F)(F)c1cccc(C2=CCN(CCc3ccc4ccccc4c3)CC2)c1 | 8.59% [at 42.5 µM] (inactive) | 
CC(C)[C@H](C(=O)OC(C#N)c1cccc(Oc2ccccc2)c1)c1ccc(OC(F)F)cc1 (stereo not given in full) | -11.9% (inactive) | 
Nc1ccc(Cl)cc1C(=O)c1ccccc1 |  | 54.5 µM (active)
Oc1ccc(C(c2ccc(O)cc2)(C(F)(F)F)C(F)(F)F)cc1 |  | inactive
CC(=O)c1cc(C(C)(C)C)cc2c1CCC2(C)C | 1.12% (inactive) | 
CCc1ccccc1C | -1.25% (inactive) | 
CC(Cc1ccc(C(C)(C)C)cc1)CN1C[C@@H](C)O[C@@H](C)C1 (stereo not given in full) | -4.04% (inactive) | 
CCCCOCN(C(=O)CCl)c1c(CC)cccc1CC | -33.3% (inactive) | 
O=c1ssc(Cl)c1Cl | -14.9% (inactive) | 
CC(C)(c1ccc(O)c(-c2ccccc2)c1)c1ccc(O)c(-c2ccccc2)c1 | -38.8% (inactive) | 
CCOP(=S)(OCC)SCCS(=O)(=O)CC | -4.54% (inactive) | 
Cn1cc(C2=C(c3cn(C4CCN(Cc5ccccn5)CC4)c4ccccc34)C(=O)NC2=O)c2ccccc21 | -11.2% [at 42.5 µM] (inactive) | 
COCC(=O)N(c1c(C)cccc1C)[C@H](C)C(=O)OC | 1.76% (inactive) | 
COc1cccc2c1C(=O)c1c(O)c3c(c(O)c1C2=O)C[C@@](O)(C(=O)CO)CC3OC1CC(N2CCOC(OC)C2)C(O)C(C)O1 (stereo not given in full) | 4.97% [at 42.5 µM] (inactive) | 
O=[N+]([O-])c1cc([N+](=O)[O-])c2ccccc2c1 | -14.4% (inactive) | 
CCOP(=S)(OCC)OC(Cl)C(Cl)(Cl)Cl (stereo not given) | -1.67% (inactive) | 
CC(C)CC(C)Nc1ccc(Nc2ccccc2)cc1 (stereo not given) | -29.4% (inactive) | 
CC(C)(COCC1CO1)COCC1CO1 (stereo not given) | -0.0984% (inactive) | 
O=C(CBr)c1ccc(O)cc1 | 0.118% (inactive) | 
